# From PubChem
# AmpC detergent – blocks E. coli AmpC beta-lactamase in detergent assay. P00811. AmpC hydrolysis of nitrocefin, absorbance 480 nm, 0.01% Triton. hit rate 0.041% among 370,000. Potency, µM (titrated, usually from 114 µM), most hits filed as inhibitors; note: nearly all actives have a fitted effect of over 25% in size
# Target sequence (P00811 whole entry, looked up): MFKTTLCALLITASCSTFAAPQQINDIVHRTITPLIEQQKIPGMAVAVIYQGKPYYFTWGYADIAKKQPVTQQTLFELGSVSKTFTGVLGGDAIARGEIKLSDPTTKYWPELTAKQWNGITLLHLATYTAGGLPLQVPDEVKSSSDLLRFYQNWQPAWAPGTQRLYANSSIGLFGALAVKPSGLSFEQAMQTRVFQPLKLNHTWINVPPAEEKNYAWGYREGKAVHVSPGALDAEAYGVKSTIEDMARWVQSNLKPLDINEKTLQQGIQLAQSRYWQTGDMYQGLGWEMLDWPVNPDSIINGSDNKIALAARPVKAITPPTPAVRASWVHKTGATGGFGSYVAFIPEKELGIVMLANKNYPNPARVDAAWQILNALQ
#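 AmpC (5.3 nM in the dispensed reagent) in 20 mM phosphate pH 7.0 with 0.01% (detergent screen) or 0.0001% Triton X-100 was preincubated with compounds for 15 min at room temperature. Nitrocefin was then added from an 800 uM solution, and hydrolysis was followed at 480 nm.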
# SARS PLpro yeast-1 – inhibitors of SARS-CoV papain-like protease in yeast. hit rate 0.19% among 330,000. S. cerevisiae expressing SARS-CoV PLpro, growth rescue. AID 485353. Potency, µM (top dose mostly 32.9 µM), usual class: activators; calls by dose curve; note: nearly all actives have a fitted effect of over 55% in size
# AMA1-RON2 inh – disrupts binding of P. falciparum AMA1 to RON2; AlphaScreen AMA1-biotinylated RON2 peptide binding; Potency, µM (titrated, usually from 58.2 µM), usual class: inhibitors; hit rate 0.2% among 360,000; AID 720542; note: nearly all actives have a fitted effect of over 45% in size
#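 AMA1 (3D7) with his tag at 25 nM final met compounds first, then biotinylated RON2 peptide at 25 nM; detection used donor plus acceptor beads, 10 µg/mL apiece, read by AlphaScreen after 30 min at room temperature.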
# VACV mCherry inh – vaccinia inhibition (mCherry reporter); Vaccinia virus mCherry reporter infection, fluorescence; Potency, µM (doses to about 36.5 µM), actives largely listed as inhibitors; hit rate 0.63% among 310,000; AID 720579; calls by dose curve; tested in A549 cells; note: nearly all actives have a fitted effect of over 35% in size
# Vaccinia Venus – inhibitors of vaccinia virus (Venus reporter) | AID 720580 | hit rate 0.46% among 330,000 | Vaccinia virus Venus reporter expression, fluorescence | Potency, µM (highest dose often 36.5 µM), most hits filed as inhibitors; calls by dose curve; tested in A549 cells; note: nearly all actives have a fitted effect of over 30% in size
# AmpC no deterg – AmpC beta-lactamase inhibition without detergent; AmpC nitrocefin hydrolysis, absorbance 480 nm, 0.0001% Triton; P00811; Potency, µM (highest dose often 57.1 µM), usual class: inhibitors; hit rate 0.52% among 330,000; note: nearly all actives have a fitted effect of over 20% in size
#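 AmpC (5.3 nM in the dispensed reagent) in 20 mM phosphate pH 7.0 with 0.01% (detergent screen) or 0.0001% Triton X-100 was preincubated with compounds for 15 min at room temperature. Nitrocefin was then added from an 800 uM solution, and hydrolysis was followed at 480 nm.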
# SARS PLpro yeast-2 – Rescues yeast growth by inhibiting SARS-CoV PLpro. calls only. shares compounds with SARS PLpro yeast-1. yeast expressing SARS-CoV PLpro, growth phenotype rescue. hit rate 19% among 1,000; call rule not given here
# Numbers stand for hits; – = inactive; ? = inconclusive; · = no result shown; + = active, no number; ! = a repeat was not active; [ ] = remark or other dose. Hits are enriched below; roughly 1.3% of the tested compounds scored in any of these assays. Unless noted, calls come from the whole dose curve; as a rule, active = well fitted curve in the direction sought with a large enough effect; inconclusive = small, poorly fitted or top-dose-only effect, or another doubt; inactive = no such curve, though single readings can be large; an effect the other way counts as inactive or inconclusive.
SMILES,AmpC detergent,SARS PLpro yeast-1,AMA1-RON2 inh,VACV mCherry inh,Vaccinia Venus,AmpC no deterg,SARS PLpro yeast-2
Cn1c2cc(C#N)sc2c2cnn(Cc3ccc(F)cc3)c(=O)c21,?,5.6µM!,·,·,·,–,–
NS(=O)(=O)c1ccc(Oc2ccc(S(N)(=O)=O)cc2)cc1,–,–,–,–,–,–,·
CCCCCC(=O)Nc1nc(C)c(-c2csc(Nc3ccc(Cl)cc3)n2)s1,–,–,–,?,?,–,·
O=S(=O)(c1ccc(OCC(O)CN2CCN(c3ccccc3O)CC2)cc1)N1CCOCC1 (stereo not given),?,–,–,–,–,–,·
O=C(/C=C/c1cccs1)NC(=S)NNC(=O)Cc1cccs1,?,?,–,·,–,–,+
CSc1nccc(-c2cc(Cl)c3c(c2)CC(CNC(=O)c2nonc2C)O3)n1 (stereo not given),·,·,·,–,–,·,·
N#Cc1ccc(Oc2ccc(-c3cnc4ccccc4n3)cc2)cc1C#N,–,2µM,–,–,–,–,+
CCCNC(=O)c1ccc(Cn2c(=S)[nH]c3c([nH]c4ccc(OC)cc43)c2=O)cc1,–,14µM,–[2.32 µM],–,–,–,–
Cc1sc2nc(CSCC(=O)N(C)c3ccccc3)[nH]c(=O)c2c1C,–,?,–,–,–,–,–
CSc1ccccc1C(=O)NCC1Cc2cc(F)cc(-c3cnccn3)c2O1 (stereo not given),·,·,·,–,–,·,·
Cc1cccc2c(N3CCCC3)nc(CNS(=O)(=O)c3ccc4ccccc4c3)nc12,·,·,·,–,–,·,·
NC(=S)NN=C1C2CC3CC(C2)CC1C3,?,?,–,?,?,–[11.4 µM],–
Cc1ccc2nc(Nc3nc(CSc4nnnn4-c4ccccc4)cc(=O)[nH]3)nc(C)c2c1,–,?,–,·,·,–,–
O=C(NC1CCCCC1)NC1CC2CCC(C1)N2C(=S)NCc1ccco1 (stereo not given),–,–,–,–,–,–,·
CCN(c1cccc(C)c1)S(=O)(=O)c1cccc(C(=O)O)c1,–,?,–,·,·,–,–
CCC1CCCCN1S(=O)(=O)c1ccc(C(=O)Nc2nnc(-c3cccs3)o2)cc1 (stereo not given),–,11.2µM,–,?,?,–,+
O=C(COC(=O)c1cccnc1Cl)NC1CCCCCC1,·,3.2µM,–,–,–,–,–
Cc1onc(-c2ccccc2)c1C(=O)NC(=S)NNC(=O)c1ccncc1,–,13µM,–,–,–,–,–
CCC1CN(CCNC(=O)c2cccc(C(=O)OC)c2)Cc2cc(OC)ccc2O1 (stereo not given),·,·,·,–,–,·,·
COc1cccc(NC(=O)CCCOc2cc(=O)n(C)c3ccccc23)c1,–,–,–,·,·,–,·
C=C(C)CNC(=S)N/N=C(\C)c1ccc(Cl)s1,–,?,–,–,–,–,+
CCOc1ccccc1-c1c2cc(O)c(=O)cc-2oc2cc(O)c(O)cc12,?,11µM,?,–,·,–,+
COc1ccc(CN2CCC3(CCC(CNC(=O)c4ccnn4C)O3)CC2)c(C)c1C (stereo not given),·,·,·,–,–,·,·
O=C(Cn1cnc([N+](=O)[O-])n1)N/N=C/c1cccc2ccccc12,–,?,–,–,–,–,–
COc1cccc(NC(=S)NN2C(C)CCCC2C)c1 (stereo not given),–,?,–,–,–,–,+
SMILES,AmpC detergent,SARS PLpro yeast-1,AMA1-RON2 inh,VACV mCherry inh,Vaccinia Venus,AmpC no deterg,SARS PLpro yeast-2
O=C(NC1CCCCC1)C(c1ccco1)N(Cc1cccnc1)C(=O)C1COc2ccccc2O1 (stereo not given),–,?,–,–,–,–,–
COC(=O)C(Cc1c[nH]c2ccccc12)NC(=O)COc1cccc(C)c1 (stereo not given),–,·,·,–,–,·,·
CN(C(=O)COC(=O)Cc1ccc(Cl)cc1)C1CCCCC1,·,?,–,–,–,–,–
COc1ccc(-c2ccnc(-n3ncc(C(=O)NC(C)(C)CO)c3C3CC3)n2)cc1F,·,·,·,–,–,·,·
CC(C)c1ccc(C(C)NC(=O)C2CCCC2)cc1 (stereo not given),–,–,–,·,·,–,·
CCC(C)C(=O)Nc1nccs1 (stereo not given),–,10µM,–,–,–,–,–
CC(C)C(NC(=O)c1ccoc1)c1nnc2n1CCN(C(=O)/C=C/c1ccc(F)cc1)CC2 (stereo not given),·,·,·,–,–,·,·
CCOC(=O)c1sc(=S)n(C)c1NC(=O)c1ccccc1Cl,–,22.4µM,–,–,–,–,–
Cc1ccc(-n2c(C)cc(/C=N/NC(N)=S)c2C)cc1,–,11µM,–,?,?,–,+
CCN1CCN(c2ccc(S(=O)(=O)N3CCCCC3)cc2NC(=O)c2ccccc2)CC1,–,–,–,–,–,–,·
NOCC(=O)O,–,?,–,–,–,–,–
COc1ccc(C2=NN(C(=O)c3ccc(Cl)c([N+](=O)[O-])c3)C(c3ccccc3)C2)cc1 (stereo not given),–,?,–,·,·,?,?
O=C(N/N=C/c1c(O)n(-c2ccc(Cl)cn2)c(=O)c2ccccc12)C1CC1,–,–,–,?,–,–,·
C[C@@H]1O[C@@H](O[C@H]2C[C@@H](O)[C@]3(CO)[C@H]4[C@H](O)C[C@]5(C)[C@@H](C6COC(=O)C6)CC[C@]5(O)[C@@H]4CC[C@]3(O)C2)[C@H](O)[C@H](O)[C@H]1O (stereo not given in full),–,?,–,1.1µM,1.1µM,–,–
COc1cccc(C(=O)Nc2nc(-c3ccccc3)c(-c3ccccc3)o2)c1,?,?,–,·,·,–,+
COc1ccc(Cl)cc1NS(=O)(=O)c1cn(C)nc1C,–,?,–,–,–,–,–
CN(C)c1ccc(/C=C/C=C/c2sc3ccccc3[n+]2C)cc1,–,–,–,–,–,–,·
Cc1csc(N/N=C/c2ccc(O)c([N+](=O)[O-])c2)n1,–,10µM,–,–,–,–,+
NC(=S)N/N=C/c1ccc(/C=N/NC(N)=S)cc1,–,–,–,·,·,–,·
C/C=C/c1ccc(OCCCNC(C)CC)c(OC)c1 (stereo not given),–,22µM,20µM,·,·,–,–
COc1ccc(S(=O)(=O)c2c(SC)nn(CC(=O)Nc3ccc(C)c(Cl)c3)c2N)cc1,–,·,·,?,–,·,·
